For 61 compounds, cytotoxicity call results are on record in the antibiotic and cytotoxicity screens of Wong et al. (2023).

The campaign covered roughly 39,000 compounds. About 3,300 (8.5%) were called active. The full list was thinned out, with actives kept by preference.

The test system of this experiment is HepG2. The experiment is described as follows: cytotoxicity call (relative viability < 0.9). Conditions: 10 µM.
With `COc1ccc(NC(=O)Nc2cccc3c2O[C@H](CN(C)Cc2ccc(Oc4ccccc4)cc2)[C@@H](C)CN([C@H](C)CO)C3=O)cc1`, the cytotoxicity call was “inactive”.
Take `Cn1c(=O)c2c(nc(NCCN)n2C)n(C)c1=O`: the cytotoxicity call was “inactive”.
The same measure for `CNCc1cnc(NC)nc1`: “inactive”.
`COc1ccc(COC[C@]23NC(=S)N[C@H](c4ccccc4O2)[C@H]3CO[Si](C)(C)C(C)(C)C)cc1`: the cytotoxicity call is “inactive”.
Turning to `CC(C)NC(=O)Nc1ccc2c(c1)C(=O)N([C@H](C)CO)C[C@@H](C)[C@H](CN(C)Cc1ccc(Cl)c(Cl)c1)OCCCC[C@@H](C)O2`, the cytotoxicity call is “active”.
`COc1cccc(S(=O)(=O)Nc2ccc3c(c2)[C@@H]2C[C@@H](CC(=O)NCc4cccc(F)c4)O[C@@H](CO)[C@@H]2O3)c1`: the cytotoxicity call was “inactive”.
`C[C@@H]1CN([C@H](C)CO)C(=O)c2cccc(NC(=O)c3ccc(-c4nccs4)cc3)c2O[C@@H]1CN(C)Cc1ccccc1`: the cytotoxicity call is “inactive”.
The same measure for `O=C(O)CC1CCOCC1`: “inactive”; for `C[C@@H]1CN([C@H](C)CO)C(=O)c2cc(NS(=O)(=O)c3ccc(F)cc3)ccc2O[C@@H]1CN(C)Cc1ccc(-c2ccccc2)cc1`: “active”; for `C[C@H]1CN([C@@H](C)CO)C(=O)c2cccc(NC(=O)CCCCCC(=O)Nc3ccccc3N)c2O[C@@H]1CN(C)C(=O)Nc1ccc(C(F)(F)F)cc1`: “inactive”.
In the case of `COc1ccc(NC(=O)Nc2ccc3c(c2)C(=O)N([C@H](C)CO)C[C@H](C)[C@H](CN(C)Cc2ccc(C(F)(F)F)cc2)OCCCC[C@H](C)O3)cc1`, the cytotoxicity call was “inactive”.
The same measure for `CCS(=O)(=O)N1C[C@]2(CCN(CC2)C(=O)Cc2ccccc2)c2c(n(c3cc(ccc23)OC)C)[C@@H]1CO`: “inactive”; for `C[C@@H]1CCCCO[C@@H](CN(C)CC2CCCCC2)[C@H](C)CN([C@@H](C)CO)C(=O)c2cc(NC(=O)NC3CCCCC3)ccc2O1`: “inactive”.
As for `C[C@H](CO)N1C[C@H](C)[C@H](CN(C)C(=O)Nc2ccc3c(c2)OCO3)OCCCC[C@H](C)Oc2ccc(NS(=O)(=O)c3ccc(F)cc3)cc2C1=O`, the cytotoxicity call is “inactive”.
With `C[C@@H]1CN([C@H](C)CO)C(=O)Cc2cc(NC(=O)Nc3ccc(F)cc3)ccc2O[C@@H]1CN(C)CC1CCCCC1`, the cytotoxicity call is “active”.
The same measure for `Cc1noc(C)c1S(=O)(=O)Nc1ccc2c(c1)C(=O)N([C@@H](C)CO)C[C@@H](C)[C@@H](CN(C)C(=O)Nc1ccc(C(F)(F)F)cc1)OCCCC[C@H](C)O2`: “inactive”; for `CO[C@@H](CN(C)C(=O)C1CCOCC1)[C@H](C)CN(C(=O)Nc1ccc(C(F)(F)F)cc1)[C@@H](C)CO`: “inactive”.
The same measure for `COc1ccc(S(=O)(=O)Nc2ccc3c(c2)C(=O)N([C@@H](C)CO)C[C@@H](C)[C@@H](CN(C)S(=O)(=O)c2ccc(Cl)cc2)OCCCC[C@H](C)O3)cc1`: “inactive”; for `C[C@@H]1CCCCO[C@H](CN(C)C(=O)Nc2ccc(F)cc2)[C@H](C)CN([C@@H](C)CO)C(=O)c2cc(NC(=O)Nc3ccc4c(c3)OCO4)ccc2O1`: “inactive”; for `C=CCOC(=O)[C@@H]1[C@H]2C(=O)O[C@H](c3ccccc3)[C@H](c3ccccc3)N2[C@H](c2ccc(OCCOC(=O)[C@H]3C[C@H]4C(=O)NCC(=O)N4[C@H]3c3ccc(O)cc3)cc2)[C@@]12C(=O)Nc1ccc(I)cc12`: “inactive”.
Take `CO[C@@H]1CN(C)C(=O)c2cc(NC(=O)CC(F)(F)F)ccc2OC[C@@H](C)N(S(=O)(=O)c2cn(C)cn2)C[C@@H]1C`: the cytotoxicity call is “inactive”.
As to `C[C@@H]1CN([C@@H](C)CO)C(=O)c2cc(NC(=O)Nc3ccccc3)ccc2O[C@@H](C)CCCCO[C@H]1CN(C)C(=O)Cc1ccccc1`, the cytotoxicity call is “inactive”.
On to `COc1ccc(C(=O)Nc2ccc(CN3C(=O)[C@]4(O[C@H](CC(=O)N5Cc6ccccc6C[C@H]5CO)[C@@H]([Si](C)(C)c5ccc(OC)cc5)[C@@H]4C)c4ccccc43)cc2)cc1`, for which the cytotoxicity call is “active”.
Turning to `C[C@H](CO)N1C[C@H](C)[C@@H](CN(C)CC2CC2)Oc2ccc(NC(=O)CCN3CCOCC3)cc2CC1=O`, the cytotoxicity call was “inactive”.
`C[C@@H]1CCCCO[C@@H](CN(C)CC2CC2)[C@H](C)CN([C@@H](C)CO)C(=O)c2cc(NC(=O)c3ccccc3)ccc2O1`: the cytotoxicity call is “inactive”.
Regarding `C[C@@H]1CN([C@@H](C)CO)C(=O)Cc2cc(NC(=O)Nc3ccc(C(F)(F)F)cc3)ccc2O[C@@H]1CN(C)C(=O)Nc1ccc(C(F)(F)F)cc1`, the cytotoxicity call was “active”.
With `CCN(CC)CCNC(=O)COc1ccc(OC)cc1.Cl`, the cytotoxicity call was “inactive”.
As to `NC(=O)CSCC(=O)Nc1ccccc1F`, the cytotoxicity call was “inactive”.
With `C[C@H](CO)N1C[C@H](C)[C@H](CN(C)CC2CCCCC2)OCCCC[C@H](C)Oc2ccc(NC(=O)Nc3cccc4ccccc34)cc2C1=O`, the cytotoxicity call was “active”.
`C[C@H]1CN([C@@H](C)CO)C(=O)Cc2cc(NC(=O)CCCCCC(=O)Nc3ccccc3N)ccc2O[C@@H]1CN(C)CC1CCCCC1`: the cytotoxicity call is “inactive”.
For `C[C@@H]1CCCCO[C@@H](CN(C)CC2CCCCC2)[C@@H](C)CN([C@@H](C)CO)C(=O)c2cc(NC(=O)Nc3ccccc3)ccc2O1`, the cytotoxicity call is “active”.
The value for `COc1ccc(CN(C)C[C@@H]2Oc3c(NC(=O)Nc4ccc(C(F)(F)F)cc4)cccc3C(=O)N([C@@H](C)CO)C[C@H]2C)cc1` was “active”; that for `C[C@H]1CN([C@@H](C)CO)C(=O)c2cccc(NC(=O)c3nc4ccccc4s3)c2O[C@@H]1CN(C)Cc1ccc(-c2ccccc2)cc1` was “inactive”.
`O=C1CCNc2cc3ccccc3cc21`: the cytotoxicity call is “active”.
As to `C[C@@H]1CN([C@@H](C)CO)C(=O)c2cc(NC(=O)Nc3cccc4ccccc34)ccc2O[C@@H]1CN(C)Cc1ccc(C(F)(F)F)cc1`, the cytotoxicity call was “active”.
As for `CO[C@H]1CN(C)C(=O)c2ccc(NS(C)(=O)=O)cc2OC[C@H](C)N(C(=O)c2ccc3c(c2)OCO3)C[C@H]1C`, the cytotoxicity call is “inactive”.
Take `c1ccc2cc3nc4c(ccc5ccccc54)nc3cc2c1`: the cytotoxicity call is “inactive”.
Take `CCCNC(=O)N1C[C@H](O)COC[C@H]2O[C@@H](CC(=O)N3CCN(C)CC3)CC[C@@H]21`: the cytotoxicity call was “inactive”.
The value for `C[C@@H]1CN([C@@H](C)CO)C(=O)c2c(c3ccccc3n2C)-c2ccccc2CO[C@@H]1CN(C)C(=O)[C@H](C)c1ccccc1` was “inactive”.
`C[C@@H]1CCCCO[C@H](CN(C)C(=O)Nc2ccc(C(F)(F)F)cc2)[C@@H](C)CN([C@@H](C)CO)C(=O)c2cc(NC(=O)Cc3ccccc3)ccc2O1`: the cytotoxicity call was “inactive”.
On to `COc1ccc(CNC(=O)C[C@@H]2CC[C@H]3[C@@H](COC[C@H](O)CN3S(=O)(=O)c3ccc(OC)cc3)O2)cc1`, for which the cytotoxicity call was “inactive”.
As to `Cc1ccc(O)c(C(C)(C)C)c1`, the cytotoxicity call was “inactive”.
Regarding `O=c1cc(-c2ccccc2)oc2ccccc12`, the cytotoxicity call was “inactive”.
The value for `O=C(N[C@@H]1C=C[C@H](CC(=O)N2CCOCC2)O[C@@H]1CO)c1ccccn1` was “inactive”; that for `Cc1ccc(S(=O)(=O)Nc2ccc3c(c2)C(=O)N([C@H](C)CO)C[C@@H](C)[C@@H](CN(C)Cc2ccc(Cl)c(Cl)c2)O3)cc1` was “active”; that for `C[C@@H]1CN([C@@H](C)CO)C(=O)Cc2cc(NC(=O)C3CC3)ccc2O[C@@H]1CN(C)S(=O)(=O)c1cccs1` was “inactive”.
As to `C[C@@H]1CN([C@@H](C)CO)C(=O)c2c(c3ccccc3n2C)-c2ccccc2CO[C@H]1CN(C)Cc1ccccc1C(F)(F)F`, the cytotoxicity call is “inactive”.
Take `Cl.Clc1ccc(Cn2c(CN3CCCC3)nc3ccccc32)cc1`: the cytotoxicity call was “inactive”.
Consider `C[C@H]1CN([C@@H](C)CO)C(=O)Cc2cc(NC(=O)Cc3ccccc3)ccc2O[C@@H]1CN(C)Cc1ccc(Oc2ccccc2)cc1`, for which the cytotoxicity call was “inactive”.
For `C[C@H](CO)N1C[C@H](C)[C@H](CN(C)S(=O)(=O)c2cn(C)cn2)Oc2ccc(NS(=O)(=O)c3cn(C)cn3)cc2CC1=O`, the cytotoxicity call was “inactive”.
On to `C[C@H]1CC(=O)Nc2c1c(N)nn2C`, for which the cytotoxicity call was “inactive”.
For the compound `Cc1noc(C)c1NC(=O)Nc1ccc2c(c1)C(=O)N([C@H](C)CO)C[C@@H](C)[C@@H](CN(C)C(=O)Nc1ccccc1)OCCCC[C@@H](C)O2`, the cytotoxicity call was “inactive”.
For the compound `CN(C)c1cc(NC(=O)CNC(C)(C)C)c(O)c2c1C[C@H]1C[C@H]3[C@H](N(C)C)C(=O)C(C(N)=O)=C(O)[C@@]3(O)C(=O)[C@H]1C2=O`, the cytotoxicity call was “inactive”.
As to `Cc1noc(C)c1S(=O)(=O)N(C)C[C@@H]1Oc2ccc(NC(=O)NC(C)C)cc2CC(=O)N([C@@H](C)CO)C[C@H]1C`, the cytotoxicity call is “inactive”.
Regarding `CO[C@H]1O[C@H](CO)[C@@H](OC(=O)Nc2cccc(F)c2)[C@H](OC(=O)Nc2ccccc2-c2ccccc2)[C@H]1OC(=O)Nc1ccccc1-c1ccccc1`, the cytotoxicity call was “active”.
As to `CN(C)CC#Cc1ccc([C@@H]2[C@H]3CN(C(=O)CN(C)C)CCCCN3[C@H]2CO)cc1`, the cytotoxicity call is “inactive”.
Consider `Cc1ccc(S(=O)(=O)N(C)C[C@@H]2OCCCC[C@@H](C)Oc3ccc(NC(=O)NC4CCCCC4)cc3C(=O)N([C@H](C)CO)C[C@H]2C)cc1`, for which the cytotoxicity call was “active”.
As to `Nc1cnc(Cl)nc1N`, the cytotoxicity call was “inactive”.
On to `C[C@@H]1CN([C@@H](C)CO)C(=O)c2cc(NC(=O)Cn3cnnn3)ccc2O[C@H]1CN(C)Cc1ccc2c(c1)OCO2`, for which the cytotoxicity call is “inactive”.
With `CN1CCN(C(=O)C[C@@H]2CC[C@@H]3[C@H](COC[C@H](O)CN3C(=O)Nc3cc(Cl)cc(Cl)c3)O2)CC1`, the cytotoxicity call was “inactive”.
On to `C[C@@H]1CN([C@@H](C)CO)C(=O)Cc2cc(NC(=O)Nc3ccc(C(F)(F)F)cc3)ccc2O[C@@H]1CN(C)C(=O)Nc1ccc(F)cc1`, for which the cytotoxicity call was “active”.
